The full data set covers some 8,800 targets. This sample favours those with a hit. About 0.5% of all pairs of compound and target were hits. Unmarked numbers belong to inactive results.
Columns and labels:
Assay in all cases: log2 fold change, soluble protein after heating vs DMSO (PISA); higher = thermal stabilisation; K562 lysate, 10 uM; active = over 0.2 and 3.5 SD of the protein, either way, in both replicates (recomputed)
[1] = compound: NCC(=O)Nc1ccc(-n2nc(C(F)(F)F)cc2-c2ccc3c(ccc4ccccc43)c2)cc1
Summary of the method: (§1)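 Quantification was by TMTpro 16plex LC-MS/MS with equalised channel sums, applied to the supernatant after 21,000xg for 90 min. Samples were crude K562 extract at 1 mg/mL protein in PBS pH 7.4 with 1 mM MgCl2, treated with 10 μM compound for 30 min, heated for 3 min across 48°C-58°C, pooled and brought to 0.5% NP-40 at 4°C. Values are log-two fold changes in thermal stability relative to solvent controls, from duplicates.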

vorinostat = compound: O=C(CCCCCCC(=O)Nc1ccccc1)NO [vorinostat]
Summary of the method: as §1

silmitasertib = compound: O=C(O)c1ccc2c(c1)nc(Nc1cccc(Cl)c1)c1ccncc12 [silmitasertib]
Summary of the method: as §1

[2] = compound: O=C1NC(=O)C(c2cnc3ccccn23)=C1c1cn2c3c(cc(F)cc13)CN(C(=O)N1CCCCC1)CC2
Summary of the method: as §1

entospletinib = compound: c1cn2cc(-c3ccc4cn[nH]c4c3)nc(Nc3ccc(N4CCOCC4)cc3)c2n1 [entospletinib]
Summary of the method: as §1

UniProt O75970, sequence (O75970 whole entry, looked up): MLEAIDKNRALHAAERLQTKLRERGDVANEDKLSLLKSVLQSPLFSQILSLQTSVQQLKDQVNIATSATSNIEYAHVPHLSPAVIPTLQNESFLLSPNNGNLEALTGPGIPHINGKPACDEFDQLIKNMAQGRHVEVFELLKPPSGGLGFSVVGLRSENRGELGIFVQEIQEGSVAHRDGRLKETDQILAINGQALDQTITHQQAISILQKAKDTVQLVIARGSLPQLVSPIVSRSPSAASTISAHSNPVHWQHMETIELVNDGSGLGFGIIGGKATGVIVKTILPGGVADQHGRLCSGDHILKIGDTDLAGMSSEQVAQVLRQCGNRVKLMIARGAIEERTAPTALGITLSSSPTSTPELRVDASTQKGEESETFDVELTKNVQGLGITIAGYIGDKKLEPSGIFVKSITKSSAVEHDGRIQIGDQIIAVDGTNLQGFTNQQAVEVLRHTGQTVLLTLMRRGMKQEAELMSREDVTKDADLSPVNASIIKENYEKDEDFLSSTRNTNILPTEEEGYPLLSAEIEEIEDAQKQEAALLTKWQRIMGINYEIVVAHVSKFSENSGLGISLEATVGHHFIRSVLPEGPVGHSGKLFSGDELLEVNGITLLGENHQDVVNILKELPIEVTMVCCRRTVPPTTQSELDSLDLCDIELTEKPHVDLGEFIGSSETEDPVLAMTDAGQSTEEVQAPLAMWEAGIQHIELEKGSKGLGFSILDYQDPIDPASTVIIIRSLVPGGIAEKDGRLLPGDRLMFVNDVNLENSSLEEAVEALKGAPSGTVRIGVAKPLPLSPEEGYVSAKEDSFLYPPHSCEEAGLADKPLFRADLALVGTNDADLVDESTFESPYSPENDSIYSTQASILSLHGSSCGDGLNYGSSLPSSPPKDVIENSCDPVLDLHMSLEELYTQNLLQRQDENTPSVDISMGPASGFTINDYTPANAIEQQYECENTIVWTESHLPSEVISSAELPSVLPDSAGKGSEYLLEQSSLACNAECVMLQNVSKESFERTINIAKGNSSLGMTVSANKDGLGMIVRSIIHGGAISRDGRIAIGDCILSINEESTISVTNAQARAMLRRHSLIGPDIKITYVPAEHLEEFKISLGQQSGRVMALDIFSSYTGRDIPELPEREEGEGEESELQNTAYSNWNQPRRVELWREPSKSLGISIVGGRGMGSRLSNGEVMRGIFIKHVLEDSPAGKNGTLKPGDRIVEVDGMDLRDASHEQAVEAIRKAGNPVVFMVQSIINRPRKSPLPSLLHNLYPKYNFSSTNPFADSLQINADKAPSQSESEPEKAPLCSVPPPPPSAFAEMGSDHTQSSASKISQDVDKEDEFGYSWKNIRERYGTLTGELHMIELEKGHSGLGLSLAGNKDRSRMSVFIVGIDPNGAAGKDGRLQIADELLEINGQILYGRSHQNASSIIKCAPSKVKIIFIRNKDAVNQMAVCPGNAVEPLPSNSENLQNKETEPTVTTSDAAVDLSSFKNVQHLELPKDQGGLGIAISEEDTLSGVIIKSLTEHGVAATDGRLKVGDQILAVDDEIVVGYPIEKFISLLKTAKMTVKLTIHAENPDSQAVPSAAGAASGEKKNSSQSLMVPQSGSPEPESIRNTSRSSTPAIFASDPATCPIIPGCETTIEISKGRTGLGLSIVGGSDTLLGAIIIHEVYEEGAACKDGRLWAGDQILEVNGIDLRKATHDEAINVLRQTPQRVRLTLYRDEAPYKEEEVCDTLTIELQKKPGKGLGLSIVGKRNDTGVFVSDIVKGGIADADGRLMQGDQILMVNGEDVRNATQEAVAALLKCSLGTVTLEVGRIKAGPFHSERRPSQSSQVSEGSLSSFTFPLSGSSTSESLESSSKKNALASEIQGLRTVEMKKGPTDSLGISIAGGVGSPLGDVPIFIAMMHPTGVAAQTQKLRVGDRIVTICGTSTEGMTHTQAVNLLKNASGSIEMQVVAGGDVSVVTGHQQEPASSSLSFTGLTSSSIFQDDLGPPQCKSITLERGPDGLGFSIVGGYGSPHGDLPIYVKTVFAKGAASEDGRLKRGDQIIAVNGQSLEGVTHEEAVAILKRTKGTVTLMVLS
UniProt Q9P0L2, sequence (Q9P0L2 whole entry, looked up): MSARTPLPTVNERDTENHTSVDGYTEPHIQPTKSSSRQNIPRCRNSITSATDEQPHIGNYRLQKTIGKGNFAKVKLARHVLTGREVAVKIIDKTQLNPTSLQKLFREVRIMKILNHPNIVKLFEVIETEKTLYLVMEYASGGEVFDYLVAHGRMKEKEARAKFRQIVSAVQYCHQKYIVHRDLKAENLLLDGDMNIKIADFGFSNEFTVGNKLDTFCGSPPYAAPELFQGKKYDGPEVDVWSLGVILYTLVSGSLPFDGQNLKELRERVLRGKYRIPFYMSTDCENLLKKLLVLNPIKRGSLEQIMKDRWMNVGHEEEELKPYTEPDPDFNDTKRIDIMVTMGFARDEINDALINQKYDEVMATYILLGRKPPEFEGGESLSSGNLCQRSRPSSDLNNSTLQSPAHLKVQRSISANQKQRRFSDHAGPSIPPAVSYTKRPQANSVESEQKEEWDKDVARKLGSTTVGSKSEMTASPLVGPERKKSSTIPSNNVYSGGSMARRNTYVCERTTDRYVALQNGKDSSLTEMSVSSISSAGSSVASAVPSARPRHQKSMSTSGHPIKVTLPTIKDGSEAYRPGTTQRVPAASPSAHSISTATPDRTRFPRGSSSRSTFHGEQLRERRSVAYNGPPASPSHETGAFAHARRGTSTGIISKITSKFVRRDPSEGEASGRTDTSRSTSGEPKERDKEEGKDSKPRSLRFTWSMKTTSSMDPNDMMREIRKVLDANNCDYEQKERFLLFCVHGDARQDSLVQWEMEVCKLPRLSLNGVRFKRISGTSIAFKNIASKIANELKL
UniProt Q2VIQ3, sequence (Q2VIQ3 whole entry, looked up): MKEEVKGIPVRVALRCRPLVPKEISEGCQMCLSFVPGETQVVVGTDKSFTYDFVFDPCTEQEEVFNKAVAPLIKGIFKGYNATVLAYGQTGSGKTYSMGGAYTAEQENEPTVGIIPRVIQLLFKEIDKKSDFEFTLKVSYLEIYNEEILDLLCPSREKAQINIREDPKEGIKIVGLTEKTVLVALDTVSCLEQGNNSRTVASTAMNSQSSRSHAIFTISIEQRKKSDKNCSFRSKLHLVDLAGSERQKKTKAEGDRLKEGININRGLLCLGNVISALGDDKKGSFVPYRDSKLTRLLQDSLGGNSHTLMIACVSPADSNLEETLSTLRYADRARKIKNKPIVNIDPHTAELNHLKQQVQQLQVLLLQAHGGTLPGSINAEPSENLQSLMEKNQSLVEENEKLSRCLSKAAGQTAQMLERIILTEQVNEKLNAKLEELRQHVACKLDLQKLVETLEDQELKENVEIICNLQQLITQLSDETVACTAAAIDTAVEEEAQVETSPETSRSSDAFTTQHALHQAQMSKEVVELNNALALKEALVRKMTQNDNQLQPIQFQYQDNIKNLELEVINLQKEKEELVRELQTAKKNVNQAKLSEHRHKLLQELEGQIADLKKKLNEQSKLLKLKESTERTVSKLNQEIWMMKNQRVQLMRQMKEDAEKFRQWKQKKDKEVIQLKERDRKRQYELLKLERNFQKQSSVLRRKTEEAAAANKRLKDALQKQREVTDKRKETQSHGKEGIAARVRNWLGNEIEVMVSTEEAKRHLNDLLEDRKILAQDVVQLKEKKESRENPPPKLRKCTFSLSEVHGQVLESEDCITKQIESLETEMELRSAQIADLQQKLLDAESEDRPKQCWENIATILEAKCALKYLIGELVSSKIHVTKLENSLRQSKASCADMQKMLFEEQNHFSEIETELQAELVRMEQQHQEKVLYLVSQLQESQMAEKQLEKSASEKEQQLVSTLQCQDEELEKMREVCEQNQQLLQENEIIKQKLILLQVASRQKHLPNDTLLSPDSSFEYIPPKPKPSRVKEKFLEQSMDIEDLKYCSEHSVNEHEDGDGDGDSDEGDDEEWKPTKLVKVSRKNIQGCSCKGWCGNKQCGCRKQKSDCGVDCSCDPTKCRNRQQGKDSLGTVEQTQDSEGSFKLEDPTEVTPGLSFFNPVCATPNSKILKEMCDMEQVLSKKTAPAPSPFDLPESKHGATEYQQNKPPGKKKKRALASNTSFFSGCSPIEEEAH
UniProt Q8N653, sequence (Q8N653 whole entry, looked up): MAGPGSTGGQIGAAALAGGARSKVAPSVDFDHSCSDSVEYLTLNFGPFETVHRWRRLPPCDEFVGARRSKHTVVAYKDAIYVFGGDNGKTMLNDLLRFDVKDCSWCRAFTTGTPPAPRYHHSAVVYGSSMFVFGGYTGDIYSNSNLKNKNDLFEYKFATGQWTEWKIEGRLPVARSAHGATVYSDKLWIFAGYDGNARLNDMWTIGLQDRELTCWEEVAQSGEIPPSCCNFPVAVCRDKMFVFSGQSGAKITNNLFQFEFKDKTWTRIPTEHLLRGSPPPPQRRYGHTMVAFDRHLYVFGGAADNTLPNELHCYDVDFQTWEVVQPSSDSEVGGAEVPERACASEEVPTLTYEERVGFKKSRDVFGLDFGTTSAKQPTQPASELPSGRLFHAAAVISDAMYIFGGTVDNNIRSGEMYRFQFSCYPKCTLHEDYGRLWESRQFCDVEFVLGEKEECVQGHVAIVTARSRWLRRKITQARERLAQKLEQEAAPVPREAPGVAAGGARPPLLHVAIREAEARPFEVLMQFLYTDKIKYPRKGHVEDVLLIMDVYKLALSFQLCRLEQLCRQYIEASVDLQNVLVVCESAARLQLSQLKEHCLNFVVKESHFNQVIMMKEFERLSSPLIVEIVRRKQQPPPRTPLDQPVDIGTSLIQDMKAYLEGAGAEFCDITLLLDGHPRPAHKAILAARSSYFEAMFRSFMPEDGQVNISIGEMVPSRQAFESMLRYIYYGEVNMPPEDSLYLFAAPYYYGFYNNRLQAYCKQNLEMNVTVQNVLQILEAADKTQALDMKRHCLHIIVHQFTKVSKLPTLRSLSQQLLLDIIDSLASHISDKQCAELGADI
UniProt Q9HD34, sequence (Q9HD34 whole entry, looked up): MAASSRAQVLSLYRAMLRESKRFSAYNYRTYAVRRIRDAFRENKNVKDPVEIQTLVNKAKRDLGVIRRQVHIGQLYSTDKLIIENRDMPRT

Row | Target | log2 fold change [1] | log2 fold change (vorinostat) | log2 fold change (silmitasertib) | log2 fold change [2] | log2 fold change (entospletinib)
1 | KMT2A isoform 3 (UniProt Q03164) | 0.046 | 0.101 | 0.012 | 0.066 | -0.034
2 | MAPKAPK3 (UniProt Q16644) | -0.063 | -0.43 (active) | -0.001 | 0.162 | -0.049
3 | KNL1 (UniProt Q8NG31) | 0.022 | -0.254 (active) | -0.003 | -0.009 | -0.011
4 | LIG4 (UniProt P49917) | -0.041 | -0.368 | 0.107 | -0.039 | 0.062
5 | MAST2 (UniProt Q6P0Q8) | 0.062 | -0.166 | 0.055 | -0.013 | -0.189
6 | MAP2K7 isoform 4 (UniProt O14733) | 0.009 | -1.09 (active) | 0.167 | -0.051 | -0.047
7 | LSM8 (UniProt O95777) | -0.052 | 0.063 | -0.011 | 0.009 | 0.028
8 | LZTR1 (UniProt Q8N653) | -0.022 | -0.472 (active) | 0.005 | 0.013 | 0.055
9 | LARS2 (UniProt Q15031) | -0.062 | -0.229 | 0.054 | -0.083 | 0.036
10 | LAP3 (UniProt P28838) | 0.048 | 0.082 | -0.104 | 0.104 | -0.008
11 | MIF (UniProt P14174) | 0.048 | -0.055 | 0.065 | -0.009 | 0.064
12 | MINK1 (UniProt Q8N4C8) | -0.02 | -0.205 | -0.109 | 0.043 | 0.182
13 | MAPK3 (UniProt P27361) | -0.016 | -0.005 | 0.02 | 0.038 | -0.013
14 | MRPL10 isoform 2 (UniProt Q7Z7H8) | 0.005 | 0.035 | -0.027 | -0.027 | -0.027
15 | MAP4 (UniProt E7EVA0) | -0.044 | 0.025 | 0.028 | 0.079 | -0.025
16 | MED14 (UniProt O60244) | -0.01 | -0.21 (active) | -0.035 | 0.002 | -0.084
17 | LYRM4 (UniProt Q9HD34) | 0.01 | 0.119 | -0.019 | 0.023 | 0.007
18 | MAPK14 (UniProt Q16539) | -0.007 | -0.294 | 0.279 | 0.015 | -0.005
19 | MMS19 isoform 8 (UniProt Q96T76) | 0.057 | -0.372 (active) | 0.054 | 0.029 | 0.024
20 | KLC1 isoform 6 (UniProt Q07866) | 0.024 | -0.231 (active) | -0.004 | -0.034 | 0.013

Row | Target | log2 fold change [1] | log2 fold change (vorinostat) | log2 fold change (silmitasertib) | log2 fold change [2] | log2 fold change (entospletinib)
21 | MARK1 (UniProt Q9P0L2) | 0.017 | -0.225 | 0.485 (active) | -0.059 | 0.049
22 | MACO1 (UniProt Q8N5G2) | 0.081 | 0.028 | -0.003 | -0.003 | 0.005
23 | MAPK9 (UniProt P45984) | -0.008 | -0.129 | 0.037 | -0.004 | 0
24 | LUC7L (UniProt Q9NQ29) | 0.003 | 0.136 | -0.126 | -0.016 | -0.019
25 | MFF isoform 2 (UniProt Q9GZY8) | 0.003 | 0.17 | -0.048 | 0.029 | -0.055
26 | KIF14 (UniProt Q15058) | 0.082 | -0.286 (active) | -0.016 | -0.019 | -0.055
27 | MOCS3 (UniProt O95396) | 0.062 | -0.458 (active) | -0.012 | 0.053 | 0.035
28 | MICB, A0A140T979 | 0.068 | 0.196 | -0.121 | 0.021 | 0.35
29 | MAP4K2 (UniProt Q12851) | 0.03 | -0.263 | 0.064 | -0.104 | 0.15
30 | LAMP1 (UniProt P11279) | 0.007 | 0.095 | -0.009 | -0.05 | -0.004
31 | MITD1 (UniProt Q8WV92) | 0.01 | 0.255 (active) | -0.051 | -0.079 | -0.024
32 | MPI (UniProt P34949) | 0.013 | 0.049 | -0.047 | -0.007 | -0.017
33 | KIF4B (UniProt Q2VIQ3) | -0.035 | -0.506 (active) | 0.027 | -0.02 | 0
34 | MPDZ (UniProt O75970) | 0.058 | -0.59 (active) | 0.066 | 0.177 | -0.111
35 | MAP11 (UniProt Q8WVR3) | -0.017 | -0.488 (active) | -0.015 | 0.056 | -0.131
36 | MICU1 isoform 3 (UniProt Q9BPX6) | -0.085 | -0.133 | 0.065 | -0.003 | -0.019
37 | MAPK7 (UniProt Q13164) |  | -0.102 | 0 | -0.01 | 0.029
38 | KMT2B (UniProt Q9UMN6) |  | 0.531 | -0.76 (active) | 0.211 | 0.116
39 | LY6E (UniProt Q16553) | 0.165 |  |  |  | -0.013
40 | MDM1 (UniProt Q8TC05) | 0.056 | 0.085 | 0.093 |  | -0.119

Row | Target | log2 fold change [1] | log2 fold change (vorinostat) | log2 fold change (silmitasertib) | log2 fold change [2] | log2 fold change (entospletinib)
41 | MRC2 (UniProt Q9UBG0) |  | 0.346 | -0.051 | -0.171 | -0.055
42 | KIF18B (UniProt Q86Y91) |  |  |  | -0.098 | -0.035
43 | MARK2 (UniProt E9PC69) | 0.026 | -0.167 | 0.486 (active) | 0.006 | 0.153
44 | MEGF8 (UniProt Q7Z7M0) |  | 0.05 | -0.062 | 0.02 | -0.048
45 | KLC1 isoform 10 (UniProt Q07866) |  | -0.144 | -0.165 |  | -0.171
46 | LIMK1 (UniProt P53667) | -0.127 |  |  | 0.281 | 0.027
47 | MRPL27 (UniProt Q9P0M9) |  | 0.087 | 0.106 | -0.008 | -0.027
48 | LRRIQ1 (UniProt Q96JM4) | 0.056 |  |  | 0.754 (active) | 
49 | MCUB (UniProt Q9NWR8) |  | 0.129 | 0.057 | 0.027 | 
50 | LRP1 (UniProt Q07954) | 0.233 |  |  | 0.296 | -0.032
51 | MAP4K4 isoform 6 (UniProt O95819) |  | -0.134 | 0.02 |  | 0.094
52 | LYN isoform 2 (UniProt P07948) |  | -0.118 | 0.049 | -0.31 | 0.129
53 | LYN (UniProt P07948) | 0.025 | -0.305 | -0.058 | -0.108 | 0.149
54 | MAP4K4 isoform 3 (UniProt O95819) | 0.041 | -0.145 | 0.045 |  | 0.178
55 | MPP1 (UniProt Q00013) | 0.012 | -0.297 (active) | 0.02 | 0.024 | 0.007
56 | KIF21A (UniProt H0YI78) |  | -0.113 | -0.016 |  | 
57 | MAP3K4 isoform 2 (UniProt Q9Y6R4) |  |  |  | 0.034 | 
58 | MAP2K4 isoform 2 (UniProt P45985) | -0.119 | -0.216 | 0.023 | 0.013 | 0.028
